Drawing on PubChem BioAssay AID1835 (Johns Hopkins Ion Channel Center, 2009), this text covers activity increase over dofetilide control, less the hit threshold for 99 compounds.

About 750 (31%) of roughly 2,400 compounds were called active. The list shows a part of the results. A number with no mark means an inactive call.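 How the source made its calls: active means median signal gain over dofetilide-blocked control wells reaching their mean plus 3 SD, so readout 1 at least 0; inactive means the rest.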

For the assay, the target named is Voltage-gated inwardly rectifying potassium channel KCNH2 (Homo sapiens) (UniProt Q12809). Kind of assay: hERG protection against dofetilide inhibition, confirmation, cell-based, thallium flux, duplicate retest, dofetilide IC70 (AID 1835). The conditions noted are these: hERG cell line, FluxOR thallium flux, dofetilide-blocked; at 10 µM; hits give high values. (In general: Block of hERG is tested as a sign of cardiac risk.)
Voltage-gated inwardly rectifying potassium channel KCNH2 (Homo sapiens), sequence (Q12809 whole entry, looked up): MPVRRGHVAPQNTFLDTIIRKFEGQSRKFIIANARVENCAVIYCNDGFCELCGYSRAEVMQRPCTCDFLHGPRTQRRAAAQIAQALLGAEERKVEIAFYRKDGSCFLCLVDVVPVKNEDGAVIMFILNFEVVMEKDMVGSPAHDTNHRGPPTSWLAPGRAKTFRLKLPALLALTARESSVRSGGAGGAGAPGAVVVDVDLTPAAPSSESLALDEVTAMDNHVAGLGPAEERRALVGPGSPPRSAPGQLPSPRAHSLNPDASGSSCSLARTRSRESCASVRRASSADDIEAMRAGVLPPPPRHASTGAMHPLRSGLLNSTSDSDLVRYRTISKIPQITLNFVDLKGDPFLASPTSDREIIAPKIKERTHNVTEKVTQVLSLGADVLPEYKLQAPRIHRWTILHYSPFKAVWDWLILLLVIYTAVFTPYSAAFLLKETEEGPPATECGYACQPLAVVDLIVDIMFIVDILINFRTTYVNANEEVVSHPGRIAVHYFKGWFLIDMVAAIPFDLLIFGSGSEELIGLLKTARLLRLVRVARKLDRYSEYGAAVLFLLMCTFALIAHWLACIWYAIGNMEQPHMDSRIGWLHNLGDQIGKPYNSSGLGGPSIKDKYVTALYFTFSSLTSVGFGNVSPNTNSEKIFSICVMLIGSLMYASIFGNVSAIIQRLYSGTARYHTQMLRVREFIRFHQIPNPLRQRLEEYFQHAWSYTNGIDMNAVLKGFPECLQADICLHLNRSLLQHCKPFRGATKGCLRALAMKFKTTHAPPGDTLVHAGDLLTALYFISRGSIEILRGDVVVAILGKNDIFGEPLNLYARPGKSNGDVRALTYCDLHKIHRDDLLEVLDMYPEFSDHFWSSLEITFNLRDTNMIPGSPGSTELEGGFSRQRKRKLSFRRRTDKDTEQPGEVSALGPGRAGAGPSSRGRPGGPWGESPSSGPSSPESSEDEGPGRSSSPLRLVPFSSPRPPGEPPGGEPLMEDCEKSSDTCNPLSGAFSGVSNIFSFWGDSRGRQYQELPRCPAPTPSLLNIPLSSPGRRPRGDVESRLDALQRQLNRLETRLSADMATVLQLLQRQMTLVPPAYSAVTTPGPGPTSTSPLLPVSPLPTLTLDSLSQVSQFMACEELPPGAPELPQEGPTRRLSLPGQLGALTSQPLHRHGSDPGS
As for `Cc1cc(C)cc(-n2ncc3c2CCCC3NC(=O)c2csnn2)c1` (centres undefined), the activity increase over dofetilide control, less the hit threshold was 58% (active).
For `Cn1c(=O)c2sc3c(c2n(CC(=O)Nc2ccccc2)c1=O)COC(C)(C)C3` the value was -12%; for `O=C(O)COc1ccc(NC(=O)c2ccc3c(c2)C(=O)N(C2CCCCC2)C3=O)cc1`, 4% (active); for `CCSc1nc2c(sc3ccccc32)c(=O)n1C(C)C`, 25% (active).
As to `Cc1oc2cc(O)ccc2c(=O)c1N1C(=O)c2ccccc2C1=O`, the activity increase over dofetilide control, less the hit threshold is -4%.
As for `O=C(O)C[C@H]1c2cc(F)ccc2S(=O)(=O)N1C1CCCCC1`, the figure is -15%; as for `CCCN1C(=O)/C(=C/c2ccc(C)s2)NC1=S`, 71% (active); as for `COc1ccc(C2CC(c3ccc(Cl)cc3Cl)Nc3nc(N)nn32)cc1OC` (centres undefined), -10%.
For `COc1cc(CNn2nnnc2N)ccc1OCC(=O)NC(C)(C)C`, the activity increase over dofetilide control, less the hit threshold is -15%.
With `CCN1C(=O)C2(/C(=C(\O)c3ccc4c(c3)OCCO4)C(=O)C(=O)N2CCCOC)c2ccccc21` (centres undefined), the activity increase over dofetilide control, less the hit threshold is -11%.
For `O=C1c2nc3cc(-c4ccco4)[nH]n3c(=O)c2CN1Cc1ccccc1` the value was -10%; for `C[n+]1ccccc1/C=C/c1c(F)cccc1F`, -2%; for `Cc1cccc(C(=O)NC(=S)NNC(=O)COc2c(C)cccc2C)c1`, -12%.
With `O=C(COc1ccc([N+](=O)[O-])cc1)Nc1cccnc1`, the activity increase over dofetilide control, less the hit threshold is -25%.
As for `O=C(COc1ccc(Br)cc1Br)NC(=S)N1CCCc2ccccc21`, the figure is 6% (active); as for `CC1=NN(C(=O)c2ccc(Cl)cc2)C(O)(c2ccccc2)C1` (centres undefined), -11%.
For `Cc1ccc(C(=O)Nc2nc(=O)n(C)s2)cc1` the value was -1%; for `COc1ccc(/C=C/c2cc(=O)c3cc(Cl)ccc3o2)cc1`, 56% (active).
`Cc1ccc(C(C)NC(=S)NC2CCCCC2)cc1C` (centres undefined): the activity increase over dofetilide control, less the hit threshold is -6%.
Take `Cc1ccc(C)c2sc(NC(=O)c3nc4ccccc4s3)nc12`: the activity increase over dofetilide control, less the hit threshold was 35% (active).
As for `CCOC(=O)c1[nH]cnc1C(=O)Nc1ccc([N+](=O)[O-])cc1`, the figure is -13%; as for `COc1ccccc1-n1c(C)nc2cc(C(=O)NCc3ccc4c(c3)OCO4)ccc21`, -27%.
In the case of `CC1(OC(=O)C2CCCC2)C(=O)C=C2C=C(c3ccc(C#N)cc3)OC=C2C1=O` (centres undefined), the activity increase over dofetilide control, less the hit threshold is -18%.
As for `COc1ccc(C(=O)NCC(=O)OCn2nnc3ccccc3c2=O)cc1OC`, the figure is -24%; as for `CC(C)Oc1ccc(CNC(=O)C2CCN(C(=O)N3CCOc4ccccc43)CC2)cc1`, -31%.
As to `C=CCN(CC=C)C(=S)NC(=O)c1ccc(OC)cc1`, the activity increase over dofetilide control, less the hit threshold is 23% (active).
For `CC(=O)c1ccc2c3c(cccc13)CC2` the value was -7%.
Consider `O=C(O)c1c2c(nc3ccccc13)/C(=C/c1cccc([N+](=O)[O-])c1)CCC2`, for which the activity increase over dofetilide control, less the hit threshold is -18%.
Take `COc1cc(Cl)cc(C(c2c(C(=O)O)[nH]c3ccccc23)c2c(C(=O)O)[nH]c3ccccc23)c1O`: the activity increase over dofetilide control, less the hit threshold was -20%.
As for `Cc1cc(C(=O)NP(=O)(N2CCOCC2)N2CCOCC2)c(C)n1-c1ccc(Br)cc1`, the activity increase over dofetilide control, less the hit threshold was -13%.
For the compound `CC(=O)c1ccc(N2CCN(C(=O)Cc3ccccc3)CC2)c(F)c1`, the activity increase over dofetilide control, less the hit threshold was -15%.
For `c1ccc(CCCNc2ncnc3nc[nH]c23)cc1` the value was 11% (active); for `O=C(NC(=S)N(CCO)Cc1ccccc1)c1cc(Br)ccc1Cl`, 7% (active); for `O=C(CCl)NCCN1C(=O)S/C(=C\c2cccnc2)C1=O`, -5%.
As for `COc1ccccc1C1C(C(=O)c2ccc(C)o2)=C(O)C(=O)N1c1cc(C)on1` (centres undefined), the figure is -1%; as for `O=C(CCc1ccccc1Cl)Nc1ccc(S(=O)(=O)N2CCOCC2)cc1`, -6%; as for `O=C(Nc1ncc(Cc2ccc(C(F)(F)F)cc2)s1)c1ccc(-c2cccc([N+](=O)[O-])c2)o1`, -14%.
As for `COc1ccc(-c2csc(NC(=S)NC(=O)c3cccs3)n2)cc1OC`, the figure is -1%; as for `OC(CNCCc1ccc(C(F)(F)F)cc1)COc1cccc2ccccc12` (centres undefined), -22%.
In the case of `N#Cc1ccc(OCc2nnc(-c3ccc([N+](=O)[O-])cc3)o2)cc1`, the activity increase over dofetilide control, less the hit threshold is -3%.
With `O=C(NC(=S)N1CCN(c2ccccc2)CC1)c1c(F)cccc1F`, the activity increase over dofetilide control, less the hit threshold was -9%.
On to `CCOC(=O)c1cnc(-n2nc(C)cc2C)nc1Nc1cccc(C(=O)O)c1`, for which the activity increase over dofetilide control, less the hit threshold was -2%.
For the compound `Cc1cc(-c2ccccc2)[nH]c(=O)c1S(=O)(=O)c1ccccc1`, the activity increase over dofetilide control, less the hit threshold is -17%.
For `CCOC(=O)c1sc(NC(=O)c2ccccc2C(=O)O)c(C(=O)OCC)c1C` the value was -4%; for `CCn1nnnc1SCC(=O)N1c2ccccc2Sc2ccccc21`, -17%; for `CCCCCN(C(=O)CCC(=O)OC(C)C(=O)c1ccccc1)c1c(N)n(CCCC)c(=O)[nH]c1=O` (centres undefined), -16%.
In the case of `CSc1nc2c(c(=O)[nH]1)C(c1ccccc1Cl)CC(=O)N2` (centres undefined), the activity increase over dofetilide control, less the hit threshold is 17% (active).
Regarding `COc1ccc(-c2ccc(/C=N/NC(=O)c3cccnc3)o2)c([N+](=O)[O-])c1`, the activity increase over dofetilide control, less the hit threshold was 1% (active).
For the compound `O=c1c(-c2cccc3ccccc23)[n+]([O-])c2ccccc2n1O`, the activity increase over dofetilide control, less the hit threshold is 9% (active).
As for `COC(=O)CSc1nc(N2CCCCC2)c2c(c1C#N)CCCC2`, the figure is 5% (active); as for `CN(C1=C(NC(=O)c2ccccc2)C(=O)c2ccccc2C1=O)C1CCS(=O)(=O)C1` (centres undefined), -4%; as for `CSc1nc2c(c(=O)[nH]1)C(c1ccc(Br)cc1)CC(=O)N2` (centres undefined), 25% (active).
For `CCn1c(SCC(N)=O)nc2sc3c(c2c1=O)CCCC3`, the activity increase over dofetilide control, less the hit threshold was 3% (active).
With `NC(=O)c1ccsc1NC(=O)CS(=O)(=O)c1ccccc1`, the activity increase over dofetilide control, less the hit threshold was -9%.
As for `FC(F)c1nnc2c(Cl)cc(C(F)(F)F)cn12`, the figure is -11%; as for `O=C(Nc1cccc2[nH]ncc12)c1ccc(F)cc1`, -7%.
With `COc1cc(OC)cc(C(=O)O/N=C(\N)c2cccc(C)c2)c1`, the activity increase over dofetilide control, less the hit threshold was -14%.
For `O=C(NC(=S)Nc1nc(-c2ccccc2)cs1)c1ccco1` the value was 1% (active).
For `Cc1cc(=S)nc(-c2ccccn2)[nH]1` the value was -7%; for `COC(=O)c1ccc(Oc2ccc(S(=O)(=O)N3CCCCC3)cc2N)cc1`, -12%.
As for `CCSc1nnc(NC(=O)Cn2cnc3c2c(=O)n(C)c(=O)n3C)s1`, the figure is -22%; as for `CCc1nnc(NC(=O)c2c(C)nn(-c3ccccc3)c2Cl)s1`, -16%; as for `CCCN(CC1CC1)C(=S)Nc1ccccc1F`, -7%.
`CC(C)(C)NC(=O)C(=O)NNC(=O)COc1ccc(Br)cc1`: the activity increase over dofetilide control, less the hit threshold is 33% (active).
For `S=C(Nc1ccccc1)Nc1nc2ccccc2n1CCOc1ccccc1` the value was -9%; for `O=C(COC(=O)/C=C/c1ccc2c(c1)OCO2)NC1CC1`, -20%; for `Cc1ccccc1NC(=S)NC(=O)c1cc(-c2ccccc2)nc2ccccc12`, 27% (active).
As for `CCOc1ccccc1Nc1nc(-c2sc(C)nc2C)cs1`, the figure is -9%.
As for `COc1cccc(C(=O)NNC(=O)C(=O)Nc2ccc(C)c(Cl)c2)c1`, the figure is 54% (active).
As for `CCC1CCCCN1C(=S)NC(=O)c1ccc([N+](=O)[O-])cc1` (centres undefined), the activity increase over dofetilide control, less the hit threshold is 28% (active).
As to `NS(=O)(=O)c1ccc(Sc2ccc3c(c2)CCC3)nc1`, the activity increase over dofetilide control, less the hit threshold was -2%.
Consider `O=C(O)Cc1ccc(NC(=O)C2CC=CCC2C(=O)O)cc1` (centres undefined), for which the activity increase over dofetilide control, less the hit threshold was -14%.
For `O=C(NC(=S)Nc1ccccc1N1CCCC1)c1ccc([N+](=O)[O-])cc1` the value was 4% (active); for `CN(Cc1ccsc1)C(=O)CCc1nnc(Cc2c[nH]c3ccccc23)o1`, -8%; for `Cc1cc([N+](=O)[O-])nn1CC(=O)Nc1ccc(Cl)cn1`, -12%.
As for `Cc1nc2ccc(C(=O)O)cc2[nH]1`, the figure is -12%.
For `Cc1ccc(C)c(NC(=O)CCN2C(=O)[C@@H]3Cc4ccccc4CN3C2=O)c1`, the activity increase over dofetilide control, less the hit threshold was -17%.
As for `O=C(O)c1sccc1OCc1ccccc1`, the figure is -8%; as for `CC(Oc1ccc(Br)cc1Br)C(=O)Nc1cccnc1` (centres undefined), 9% (active).
As to `Cc1ccc(Oc2ccc(OCC(=O)NC(CC(C)C)C(=O)O)cc2)cc1` (centres undefined), the activity increase over dofetilide control, less the hit threshold is -20%.
On to `CCC1CCc2c(sc(NC(=O)C3CC=CCC3C(=O)O)c2C#N)C1` (centres undefined), for which the activity increase over dofetilide control, less the hit threshold is 2% (active).
Take `O=C(COc1ccc(Cl)cc1Cl)Nc1cccnc1`: the activity increase over dofetilide control, less the hit threshold is -2%.
As for `O=C(N=Nc1c(O)[nH]c2ccc([N+](=O)[O-])cc12)c1cc(-c2ccccc2Cl)nc2ccccc12`, the figure is 97% (active).
Turning to `O=C(Nc1nnc(-c2ccccc2)o1)c1ccc(Cl)cc1`, the activity increase over dofetilide control, less the hit threshold is -19%.
For `NC(=O)c1cccc(N=Cc2cc(Cl)cc(Cl)c2O)c1` the value was 6% (active); for `O=c1c2cc(Br)ccc2nc(-c2cccc(C(F)(F)F)c2)n1O`, 115% (active); for `NC(=O)Cn1nnc(-c2ccc(CN3CCCCC3)cc2)n1`, -23%.
Regarding `S=c1[nH]nc(CSc2nc3ccccc3s2)n1C1CCCCC1`, the activity increase over dofetilide control, less the hit threshold was 5% (active).
With `CCOc1ccc(NC(=O)c2ccc(NC(=O)CSc3nc4ccccc4c(=O)[nH]3)cc2)cc1`, the activity increase over dofetilide control, less the hit threshold is -17%.
For `CC(Oc1ccc(Br)cc1)c1nc2c3ccccc3nc(=S)n2[nH]1` (centres undefined) the value was 0%; for `CCOC(=O)C1=C(O)/C(=C/c2ccc(OCC(=O)O)c(OC)c2)SC1=Nc1ccc(OCC)cc1`, -9%; for `Cc1ccccc1Cn1c(O)c(N=NC(=S)Nc2ccccc2F)c2ccccc21`, 6% (active).
For `COc1ccc(/C=C2\SC(=N)N(c3nccs3)C2=O)cc1OC` the value was 30% (active).
Turning to `Cc1ccc(-n2c(=S)[nH]c3sc4c(c3c2=O)CCC4)cc1`, the activity increase over dofetilide control, less the hit threshold is -1%.
Consider `Cc1ccsc1/C=N/NC(=O)CNC(=O)c1ccccc1`, for which the activity increase over dofetilide control, less the hit threshold was -2%.
In the case of `COc1ccccc1NC(=S)N1CCCc2ccccc21`, the activity increase over dofetilide control, less the hit threshold was -16%.
In the case of `Cc1nn(C(=O)CNC(=O)c2ccccc2)c(C)c1C`, the activity increase over dofetilide control, less the hit threshold is -17%.
As to `CC(=O)N1C(=O)/C(=C2\SC(=S)N(NC(=O)c3ccc(O)cc3)C2=O)c2ccccc21`, the activity increase over dofetilide control, less the hit threshold was -3%.
As for `COc1ccc(N(CC(=O)NCc2cccnc2)S(=O)(=O)c2ccccc2[N+](=O)[O-])c(OC)c1`, the figure is -3%.
